Reference: PubChem BioAssay (NCI)
The panel holds about 79,000 compounds, 15% with a hit somewhere; the sample as a whole holds those more often. Activity calls are given as the source filed them. Rule as the data show it: active = growth inhibition above about 70%; inactive = the rest.

Legend:
[1] = NCI Yeast Anticancer Drug Screen. Data for the rad52 strain (AID 147);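 also: 0% = growth of vehicle-treated control cultures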; details: S. cerevisiae rad52 mutant growth inhibition, active compounds read high
Summary of the method: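 Inhibition of yeast growth, referenced to vehicle controls, was the measured output for a strain with defective DNA damage repair.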

[2] = NCI Yeast Anticancer Drug Screen. Data for the wt1 strain (AID 149);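 also: 0% = growth of vehicle-treated wt1 cultures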; details: S. cerevisiae wt1 strain (SPY 50644) growth inhibition, active compounds read high
Summary of the method: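 Readout: yeast growth inhibition, normalised to vehicle controls, in the wt1 strain exposed to test compounds.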

[3] = NCI Yeast Anticancer Drug Screen. Data for the rad50EPP+ strain (AID 151);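 also: 0% = growth of vehicle-treated control cultures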; details: S. cerevisiae rad50 mutant strain, active compounds read high
Summary of the method: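 Genetically defined yeast (rad50EPP+, DNA damage repair alteration) is grown with compound, and inhibition of growth is expressed relative to vehicle-treated controls.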

[4] = NCI Yeast Anticancer Drug Screen. Data for the mgt1 strain (AID 153); details: S. cerevisiae mgt1 mutant growth inhibition, active compounds read high
Summary of the method: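 In the mgt1 strain, test compounds were added and growth inhibition was determined relative to vehicle-treated controls.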

[5] = NCI Yeast Anticancer Drug Screen. Data for the rad50 strain (AID 155);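 also: 0% = growth of vehicle-only cultures of the same strain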; details: S. cerevisiae rad50 strain growth inhibition, active compounds read high
Summary of the method: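 Compounds were tested on a yeast strain with an engineered DNA damage repair alteration; the reported value is growth inhibition normalised to vehicle treatment.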

[6] = NCI Yeast Anticancer Drug Screen. Data for the mec2-1 strain (AID 157); details: S. cerevisiae mec2-1 strain, active compounds read high
Summary of the method: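 Each compound was tested on mec2-1 yeast, a strain altered in DNA damage repair or cell cycle control. Growth inhibition is reported relative to vehicle.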

[7] = NCI Yeast Anticancer Drug Screen. Data for the rad14 strain (AID 159);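 also: 0% = growth of vehicle-treated control cultures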; details: S. cerevisiae rad14 strain growth inhibition, active compounds read high
Summary of the method: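 Compound-treated yeast with a defined DNA-repair lesion; growth inhibition normalised to vehicle-treated cultures.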

[8] = NCI Yeast Anticancer Drug Screen. Data for the sgs1 mgt1 strain (AID 161);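 also: 0% = growth of cultures given vehicle only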; details: S. cerevisiae sgs1 mgt1 strain, active compounds read high
Summary of the method: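 Read-out: growth inhibition vs vehicle controls. Cells: mutant yeast strain deficient in DNA damage repair.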

[9] = NCI Yeast Anticancer Drug Screen. Data for the CLN2oe strain (AID 163);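 also: 0% = growth of vehicle-only control cultures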; details: S. cerevisiae CLN2oe strain, active compounds read high
Summary of the method: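 First, the altered yeast strain was treated with each compound; second, its growth was measured; finally, inhibition was derived by comparison with vehicle controls.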

[10] = NCI Yeast Anticancer Drug Screen. Data for the cln2 rad14 strain (AID 165);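 also: 0% = growth equal to vehicle treated cultures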; details: S. cerevisiae cln2 rad14 strain, active compounds read high
Summary of the method: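 Test compounds were added to cln2 rad14 yeast cultures; inhibition of growth was then determined by comparison with vehicle treatment.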

[11] = NCI Yeast Anticancer Drug Screen. Data for the bub3 strain (AID 167); details: S. cerevisiae bub3 mutant strain, active compounds read high
Summary of the method: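 Growth of a checkpoint-deficient yeast mutant is measured after compound exposure. Values represent inhibition relative to vehicle.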

[12] = NCI Yeast Anticancer Drug Screen. Data for the wt2 strain (AID 169);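 also: 0% = growth of vehicle-treated yeast cultures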; details: S. cerevisiae wt2 strain growth inhibition, active compounds read high
Summary of the method: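 The panel's yeast strains carry defined changes in DNA repair or cell cycle genes. Each strain is grown with compound, and growth loss is scored relative to vehicle.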

[13] = NCI Yeast Anticancer Drug Screen. Data for the mlh1 strain (AID 171);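 also: 0% = growth of vehicle-treated control cultures of the same strain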; details: S. cerevisiae mlh1 strain growth inhibition, active compounds read high
Summary of the method: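 Inhibition values reflect reduced yeast growth in the presence of compound, referenced to vehicle controls, using a strain chosen for its alteration in DNA repair or cell cycle control.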

[14] = NCI Yeast Anticancer Drug Screen. Data for the sgs1 strain (AID 173);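 also: 0% = growth of vehicle-only control cultures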; details: S. cerevisiae sgs1 mutant, active compounds read high
Summary of the method: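 Vehicle-treated cultures served as reference for growth inhibition of a yeast strain altered in DNA damage repair or cell cycle control after compound exposure.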

[15] = NCI Yeast Anticancer Drug Screen. Data for the mlh1 rad18 strain (AID 175); details: S. cerevisiae mlh1 rad18 strain growth inhibition, active compounds read high
Summary of the method: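 Inhibition values reflect reduced growth of mutant yeast versus vehicle-treated controls following compound exposure; the mutations affect DNA damage repair.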

[16] = NCI Yeast Anticancer Drug Screen. Data for the rad18 strain (AID 177); details: S. cerevisiae rad18 mutant growth inhibition, active compounds read high
Summary of the method: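 Steps: expose repair-mutant yeast to compound; measure growth; express as inhibition relative to vehicle control.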

[17] = at 5.0 µM (retest, dose inferred, filed as 0.5)
[18] = at 50.0 µM (retest, dose inferred, filed as 5.0)

Measured: growth inhibition

CC(=O)OCCOCNC(=S)N/N=C(\C)c1cnccn1
inactive: [1]; at 1.2 µM -27% | [1]; at 3.7 µM -41% | [1]; at 11.0 µM -19% | [1]; at 33.0 µM 20% | [2]; at 1.2 µM -14% | [2]; at 3.7 µM -11% | [2]; at 11.0 µM 5% | [2]; at 33.0 µM 28% | [2]; at 100.0 µM 69% | [3]; at 1.2 µM 9% | [3]; at 3.7 µM 9% | [3]; at 11.0 µM -9% | [3]; at 33.0 µM 0% | [3]; at 100.0 µM -4% | [4]; at 1.2 µM 8% | [4]; at 3.7 µM 9% | [4]; at 11.0 µM 29% | [4]; at 33.0 µM 53% | [5]; at 1.2 µM 13% | [5]; at 3.7 µM -1% | [5]; [17] -25% | [5]; at 11.0 µM 15% | [5]; at 33.0 µM 46% | [5]; [18] 45% | [6]; at 1.2 µM -17% | [6]; at 3.7 µM -17% | [6]; [17] -59% | [6]; at 11.0 µM -2% | [6]; at 33.0 µM 27% | [6]; [18] 44% | [6]; at 50.0 µM 59.7% | [7]; at 1.2 µM -8% | [7]; at 3.7 µM -12% | [7]; at 11.0 µM 5% | [7]; at 33.0 µM 46% | [8]; [17] -15% | [8]; [18] 43% | [9]; at 1.2 µM 8% | [9]; at 3.7 µM 2% | [9]; at 11.0 µM 12% | [9]; at 33.0 µM 21% | [10]; [17] -9% | [10]; [18] 45% | [10]; at 50.0 µM 60.8% | [11]; at 1.2 µM -18% | [11]; at 3.7 µM 17% | [11]; [17] -5% | [11]; at 11.0 µM 24% | [11]; at 33.0 µM 51% | [11]; [18] 67% | [12]; at 1.2 µM -23% | [12]; at 3.7 µM -24% | [12]; at 11.0 µM 6% | [12]; at 33.0 µM 25% | [13]; at 1.2 µM -1% | [13]; at 3.7 µM -4% | [13]; at 11.0 µM 15% | [13]; at 33.0 µM 49% | [14]; at 1.2 µM -23% | [14]; at 3.7 µM -15% | [14]; at 11.0 µM 0% | [14]; at 33.0 µM 41% | [15]; [17] -29% | [15]; [18] -7% | [15]; at 50.0 µM 62.4% | [16]; at 1.2 µM 7% | [16]; at 3.7 µM -5% | [16]; at 11.0 µM 13% | [16]; at 33.0 µM 32%
active: [1]; at 100.0 µM 77% | [4]; at 100.0 µM 82% | [5]; at 50.0 µM 73.4% | [5]; at 100.0 µM 85% | [6]; at 100.0 µM 75% | [7]; at 100.0 µM 84% | [8]; at 50.0 µM 72.7% | [9]; at 100.0 µM 82% | [11]; at 50.0 µM 75.3% | [11]; at 100.0 µM 84% | [12]; at 100.0 µM 74% | [13]; at 100.0 µM 80% | [14]; at 100.0 µM 80% | [16]; at 100.0 µM 82%

COC(=O)c1ccc(CCC2=CC(=O)C(Br)=CC2=O)cc1
active: [1]; at 100.0 µM 72% | [3]; at 100.0 µM 88% | [5]; [18] 99% | [6]; [18] 98% | [12]; at 33.0 µM 88% | [12]; at 100.0 µM 98% | [14]; at 100.0 µM 70% | [15]; [18] 99% | [15]; at 50.0 µM 91.8%
inactive: [1]; at 1.2 µM 17% | [1]; at 3.7 µM 35% | [1]; at 11.0 µM 47% | [1]; at 33.0 µM 52% | [2]; at 1.2 µM 4% | [2]; at 3.7 µM 3% | [2]; at 11.0 µM 4% | [2]; at 33.0 µM 12% | [2]; at 100.0 µM 28% | [3]; at 1.2 µM 2% | [3]; at 3.7 µM 37% | [3]; at 11.0 µM 42% | [3]; at 33.0 µM 62% | [4]; at 1.2 µM -6% | [4]; at 3.7 µM -1% | [4]; at 11.0 µM -4% | [4]; at 33.0 µM -7% | [4]; at 100.0 µM 24% | [5]; at 1.2 µM -3% | [5]; at 3.7 µM 14% | [5]; [17] 12% | [5]; at 11.0 µM 15% | [5]; at 33.0 µM 18% | [5]; at 50.0 µM 61.1% | [5]; at 100.0 µM 34% | [6]; at 1.2 µM -7% | [6]; at 3.7 µM -15% | [6]; [17] 44% | [6]; at 11.0 µM -12% | [6]; at 33.0 µM -12% | [6]; at 50.0 µM 68.2% | [6]; at 100.0 µM 19% | [7]; at 1.2 µM -6% | [7]; at 3.7 µM 1% | [7]; at 11.0 µM 5% | [7]; at 33.0 µM 8% | [7]; at 100.0 µM 54% | [8]; [17] 10% | [8]; [18] 0% | [8]; at 50.0 µM 20.3% | [9]; at 1.2 µM -11% | [9]; at 3.7 µM -5% | [9]; at 11.0 µM 10% | [9]; at 33.0 µM 7% | [9]; at 100.0 µM 35% | [10]; [17] 4% | [10]; [18] 14% | [10]; at 50.0 µM 38.7% | [11]; at 1.2 µM -20% | [11]; at 3.7 µM -11% | [11]; [17] 8% | [11]; at 11.0 µM -9% | [11]; at 33.0 µM -5% | [11]; [18] 6% | [11]; at 50.0 µM 23.1% | [11]; at 100.0 µM 29% | [12]; at 1.2 µM -12% | [12]; at 3.7 µM 7% | [12]; at 11.0 µM 39% | [13]; at 1.2 µM 0% | [13]; at 3.7 µM -4% | [13]; at 11.0 µM -5% | [13]; at 33.0 µM 5% | [13]; at 100.0 µM 56% | [14]; at 1.2 µM 8% | [14]; at 3.7 µM 26% | [14]; at 11.0 µM 34% | [14]; at 33.0 µM 35% | [15]; [17] 27% | [16]; at 1.2 µM -25% | [16]; at 3.7 µM -8% | [16]; at 11.0 µM -8% | [16]; at 33.0 µM -25% | [16]; at 100.0 µM 40%

CC(C)(C)c1nc2c(o1)C(=O)c1ccccc1C2=O
active: [1]; at 33.0 µM 89% | [1]; at 100.0 µM 98% | [2]; at 100.0 µM 95% | [3]; at 33.0 µM 87% | [3]; at 100.0 µM 97% | [4]; at 33.0 µM 75% | [4]; at 100.0 µM 95% | [5]; at 33.0 µM 90% | [5]; [18] 91% | [5]; at 50.0 µM 85.2% | [5]; at 100.0 µM 97%
inactive: [1]; at 1.2 µM -27% | [1]; at 3.7 µM -22% | [1]; at 11.0 µM 20% | [2]; at 1.2 µM -30% | [2]; at 3.7 µM -20% | [2]; at 11.0 µM -5% | [2]; at 33.0 µM 63% | [3]; at 1.2 µM -19% | [3]; at 3.7 µM -17% | [3]; at 11.0 µM -7% | [4]; at 1.2 µM -21% | [4]; at 3.7 µM -16% | [4]; at 11.0 µM 19% | [5]; at 1.2 µM -56% | [5]; at 3.7 µM -15% | [5]; [17] 23% | [5]; at 11.0 µM 32% | [6]; at 1.2 µM 11% | [6]; at 3.7 µM 15%
